The values that follow come from PubChem BioAssay (EPA / NIEHS).

Results filed as inconclusive are left out. Activity calls are given as the source filed them. How the source made its calls: active means hit-call score of the fitted dose curve at least 0.9, where 1 is the maximum; inconclusive means response in the unintended direction; inactive means score below 0.9.

Sequence of human Thyroid hormone Receptor beta (TRb), THRB (gene 7068) (P10828 whole entry, looked up, the tested form may be a part): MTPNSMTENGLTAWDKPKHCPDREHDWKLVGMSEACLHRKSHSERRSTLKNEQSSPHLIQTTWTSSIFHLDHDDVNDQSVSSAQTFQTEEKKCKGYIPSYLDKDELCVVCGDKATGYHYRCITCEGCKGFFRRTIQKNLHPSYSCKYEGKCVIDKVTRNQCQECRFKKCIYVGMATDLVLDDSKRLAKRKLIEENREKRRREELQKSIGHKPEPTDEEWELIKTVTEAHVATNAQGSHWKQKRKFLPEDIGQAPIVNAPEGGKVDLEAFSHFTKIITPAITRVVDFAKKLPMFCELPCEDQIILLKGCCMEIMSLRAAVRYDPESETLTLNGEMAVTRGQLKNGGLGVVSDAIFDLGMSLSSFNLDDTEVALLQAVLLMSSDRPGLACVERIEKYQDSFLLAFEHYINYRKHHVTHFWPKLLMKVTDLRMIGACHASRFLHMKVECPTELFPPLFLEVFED

The first assay deals with human Thyroid hormone Receptor beta (TRb), THRB (gene 7068) (UniProt P10828). Briefly: ATG_hTRb_XSP2: Attagene TRANS-FACTORIAL Multi-Species (XSP2) HepG2 Assay for human Thyroid hormone Receptor beta (TRb) (AID 2283840).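 Further: actives raise reporter mRNA so potency reflects agonist-like gain of signal.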 The method in brief:
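In this cell-based multiplex, HepG2 liver cells carrying transfected GAL4-UAS reporter constructs are exposed to chemical for 24 hours, then reporter transcripts are measured by RT-PCR with capillary electrophoresis, scored as gain of signal against DMSO.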
On to `Oc1ccc2c(c1)-c1ccccc1C2`, for which the compound was called inactive.

As to `Clc1nc(Cl)c(Cl)c(Cl)c1Cl`, the compound was called inactive.

In the case of `O=P(OC(CCl)CCl)(OC(CCl)CCl)OC(CCl)CCl`, the compound was called inactive.

The test system of another assay is Sodium/Iodide Symporter (NIS), SLC5A5 (gene 6528). Description: CPHEA_Stoker_NIS_Inhibition_RAIU: CPHEA's Radioactive Iodide Uptake (RAIU) Assay for Sodium/Iodide Symporter (NIS) Inhibition, Stoker and Laws Labs (AID 2283841). The method in brief: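 hNIS-HEK293T-EPA cells incubated 2 h at room temperature with compound (0.001–100 uM, 0.5% DMSO) and 329 pM final 125I in HBSS/10 mM HEPES, pH 7.4. Intracellular 125I counted; normalised to DMSO maximal uptake, triplicate, three biological replicates.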
As to `Cc1[nH]cnc1C[C@H]1CCc2c(C)c3ccccc3n2C1=O`, the outcome was inactive.

Consider `O=C(CCCCCCCCc1cccnc1)N1CCC(C=C(c2ccccc2)c2ccccc2)CC1`, for which the result was inactive.

For `COCCOc1cc2cc(C(=O)NC3CCN(C(C)C)CC3)n(CC(=O)Nc3ccc(Cl)cn3)c2cn1`, the result was inactive.

For `O=C(O)c1cc(N=Nc2ccc(S(=O)(=O)Nc3ccccn3)cc2)ccc1O`, the result was inactive.

Take `Clc1nc(Cl)c(Cl)c(Cl)c1Cl`: the outcome was inactive.

As to `O=P(OC(CCl)CCl)(OC(CCl)CCl)OC(CCl)CCl`, the outcome was inactive.

Regarding `CN(C)c1ccc(Cc2ccc(N(C)C)cc2)cc1`, the result was inactive.

In the case of `O=C(OC[C@H]1O[C@@H](OC(=O)c2cc(O)c(O)c(OC(=O)c3cc(O)c(O)c(O)c3)c2)[C@H](OC(=O)c2cc(O)c(O)c(OC(=O)c3cc(O)c(O)c(O)c3)c2)[C@@H](OC(=O)c2cc(O)c(O)c(OC(=O)c3cc(O)c(O)c(O)c3)c2)[C@@H]1OC(=O)c1cc(O)c(O)c(OC(=O)c2cc(O)c(O)c(O)c2)c1)c1cc(O)c(O)c(OC(=O)c2cc(O)c(O)c(O)c2)c1`, the outcome was inactive.

Regarding `COc1cccc(-c2ccc(/C=C\CN3CCCCCC3)cc2Cl)c1`, the outcome was inactive.

With `O=c1[nH]c2ccc(S(=O)CCN3CCC(Cc4ccc(F)cc4)CC3)cc2o1` (configuration not stated), the result was inactive.

With `CC(C)c1cccc(C(C)C)c1N1C(=O)c2ccc(O)cc2C1=O`, the result was inactive.

Usually AC50 stands for the concentration giving half of the maximal activity seen. On to `CCOc1cccc(-n2cc(C(=O)N3CCN(c4cc(C(=O)O)c5ccccc5c4)CC3)nc2-c2ccc(C)cc2)c1`, for which the AC50 is 83.6 µM (active).

With `Fc1ccccc1[C@@H](F)COC1CCC(Nc2ncnc3[nH]ncc23)CC1` (some centres not stated), the AC50 was 89.1 µM (active).

On to `CCOC(=O)COc1ccc2c(c1)CC(NCC(O)c1cccc(Cl)c1)CC2` (configuration not stated), for which the result was inactive.
